What all share (settings): mRNA level, 48 h; actives raise or lower the signal
Read-out in assay [1]: Intercellular Adhesion Molecule 1 (ICAM1), ICAM1 (gene 3383)
The assay is described as follows: LTEA_HepaRG_ICAM1: Life Technologies and Expression Analysis (LTEA) Assay for Intercellular Adhesion Molecule 1 (ICAM1) using HepaRG (AID 2283507). Summed up:
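HepaRG, 48 h exposure, 8-pt half-log series from 100 uM, 0.5% DMSO vehicle, duplicates. Readout: TaqMan qRT-PCR mRNA, housekeeping-normalized (ACTB/GAPDH/POLR2A). Bidirectional curve fit vs DMSO baseline.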

Read-out in assay [2]: Insulin-like growth factor-binding protein 1 (IGFBP1), IGFBP1 (gene 3484)
The assay is described as follows: LTEA_HepaRG_IGFBP1: Life Technologies and Expression Analysis (LTEA) Assay for Insulin-like growth factor-binding protein 1 (IGFBP1) using HepaRG (AID 2283508). Summed up: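 qRT-PCR mRNA read-out (TaqMan, Fluidigm array), normalised to three housekeeping genes; HepaRG cells, 48 h exposure, 8-pt half-log series from 100 uM, 0.5% DMSO vehicle; bidirectional curve fit vs DMSO baseline.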

Read-out in assay [3]: Interleukin 6 (IL6), IL6 (gene 3569)
Description: LTEA_HepaRG_IL6: Life Technologies and Expression Analysis (LTEA) Assay for Interleukin 6 (IL6) using HepaRG (AID 2283509). The procedure, abridged:
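qRT-PCR read-out of IL6 transcript, normalized to three housekeeping genes, after 48 h chemical exposure of HepaRG cells; 8-point half-log series, top 100 uM, 0.5% DMSO vehicle. Bidirectional curve fitting against DMSO baseline.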

Read-out in assay [4]: Interleukin 6 Receptor (IL6R), IL6R (gene 3570)
The assay is described as follows: LTEA_HepaRG_IL6R: Life Technologies and Expression Analysis (LTEA) Assay for Interleukin 6 Receptor (IL6R) using HepaRG (AID 2283510).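 For AC50: differentiated human HepaRG liver cells in serum-free induction medium.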 The procedure, abridged:
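IL6R transcript level by qRT-PCR after 48 h chemical exposure (8-point, half-log, max 100 uM, 0.5% DMSO vehicle) of HepaRG cells in serum-free induction medium. Normalized to three housekeeping genes; curves fitted in both directions relative to DMSO.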

Read-out in assay [5]: Potassium channel subfamily K member 1 (KCNK1), KCNK1 (gene 3775)
The assay is described as follows: LTEA_HepaRG_KCNK1: Life Technologies and Expression Analysis (LTEA) Assay for Potassium channel subfamily K member 1 (KCNK1) using HepaRG (AID 2283511). The procedure, abridged: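 HepaRG, 48 h exposure, 8-pt half-log series top 100 uM, 0.5% DMSO vehicle, duplicates. Readout: KCNK1 transcript by qRT-PCR (Fluidigm array), housekeeping-normalized; bidirectional curve fit relative to DMSO baseline.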

Read-out in assay [6]: JUN Transcription Factor, JUN (gene 3725)
The assay is described as follows: LTEA_HepaRG_JUN: Life Technologies and Expression Analysis (LTEA) Assay for JUN Transcription Factor using HepaRG (AID 2283513). Summed up: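 mRNA measured by TaqMan qRT-PCR after 48 h chemical exposure of HepaRG cultures; normalization to three housekeeping genes. Duplicate eight-point half-log curves from 100 uM in 0.5% DMSO; gain or loss fitted against DMSO baseline.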

Read-out in assay [7]: Lipase C (LIPC), LIPC (gene 3990)
Description: LTEA_HepaRG_LIPC: Life Technologies and Expression Analysis (LTEA) Assay for Lipase C (LIPC) using HepaRG (AID 2283514). The procedure, abridged:
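HepaRG, 48 h exposure, 8-pt half-log series from 100 uM in 0.5% DMSO, duplicates. Readout: LIPC mRNA by Fluidigm qRT-PCR, housekeeping-normalized (ACTB/GAPDH/POLR2A). Gain or loss fitted bidirectionally against DMSO baseline.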

Read-out in assay [8]: Lipoprotein lipase (LPL), LPL (gene 4023)
Description: LTEA_HepaRG_LPL: Life Technologies and Expression Analysis (LTEA) Assay for Lipoprotein lipase (LPL) using HepaRG (AID 2283515). Summed up: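 HepaRG, 48 h exposure, 8-pt half-log dilutions from 100 uM, 0.5% DMSO vehicle, duplicates; qRT-PCR (Fluidigm array) of LPL mRNA vs housekeeping genes; bidirectional curve fit relative to DMSO baseline.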

Read-out in assay [9]: matrix metalloproteinase-10 (MMP10), MMP10 (gene 4319)
Description: LTEA_HepaRG_MMP10: Life Technologies and Expression Analysis (LTEA) Assay for matrix metalloproteinase-10 (MMP10) using HepaRG (AID 2283517). Summed up:
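Transcript levels come from Fluidigm qRT-PCR normalized to three housekeeping genes, with curves fitted bidirectionally against 0.5% DMSO. Human HepaRG cells were dosed for 48 hours at concentrations up to 100 uM.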

Read-out in assay [10]: Paternally Expressed 10 (PEG10), PEG10 (gene 23089)
The assay is described as follows: LTEA_HepaRG_PEG10: Life Technologies and Expression Analysis (LTEA) Assay for Paternally Expressed 10 (PEG10) using HepaRG (AID 2283520). The procedure, abridged: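 PEG10 transcript measured by Fluidigm qRT-PCR, normalized to three housekeeping genes, in HepaRG cells treated 48 h (highest 100 uM, half-log steps, 0.5% DMSO vehicle). Cells plated 48 h before switching to serum-free induction medium.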

Read-out in assay [11]: Nuclear factor NF-kappa-B p105 subunit (Homo sapiens) (UniProt P19838)
Description: LTEA_HepaRG_NFKB1: Life Technologies and Expression Analysis (LTEA) Assay for Nuclear Factor Kappa B Subunit 1 (NFKB1) using HepaRG (AID 2283521).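 For outcome: differentiated human HepaRG liver cells in serum-free induction medium; TaqMan qRT-PCR transcript normalised to ACTB GAPDH and POLR2A housekeeping genes.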 The procedure, abridged:
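Human HepaRG cells receive eight half-log concentrations, highest 100 uM, for 48 h. NFKB1 expression is then quantified by qRT-PCR and analysed for up- or down-regulation relative to 0.5% DMSO vehicle.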

Read-out in assay [12]: Protein phosphatase 2A (PPP2R4), PTPA (gene 5524)
The assay is described as follows: LTEA_HepaRG_PPP2R4: Life Technologies and Expression Analysis (LTEA) Assay for Protein phosphatase 2A (PPP2R4) using HepaRG (AID 2283522). The procedure, abridged:
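Expression was quantified by Fluidigm qRT-PCR normalised to three housekeeping genes after 48 h treatment. Human HepaRG cells received an 8-point series from 100 µM downward by half-logs, in duplicate with 0.5% DMSO vehicle and 1 mM phenobarbital as induction control.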

Read-out in assay [13]: Phosphatase and tensin (PTEN), PTEN (gene 5728)
The assay is described as follows: LTEA_HepaRG_PTEN: Life Technologies and Expression Analysis (LTEA) Assay for Phosphatase and tensin (PTEN) using HepaRG (AID 2283523). Summed up:
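HepaRG, 48 h exposure, 8-pt half-log series from 100 uM top, 0.5% DMSO vehicle, duplicates. Readout: Fluidigm qRT-PCR of PTEN transcript; housekeeping normalization (ACTB, GAPDH, POLR2A). Gain or loss fitted relative to DMSO baseline.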

Read-out in assay [14]: solute carrier (SLC22A1), SLC22A1 (gene 6580)
The assay is described as follows: LTEA_HepaRG_SLC22A1: Life Technologies and Expression Analysis (LTEA) Assay for solute carrier (SLC22A1) using HepaRG (AID 2283524).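 For AC50: differentiated human HepaRG liver cells in serum-free induction medium.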 Summed up: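 qRT-PCR readout (TaqMan, Fluidigm arrays) of SLC22A1 transcript, normalized to three housekeeping genes; bidirectional curve fit relative to 0.5% DMSO vehicle. Differentiated human HepaRG cells, 48 h chemical exposure, top concentration 100 uM, half-log steps, eight points.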

Read-out in assay [15]: Pyruvate Dehydrogenase Kinase 4 (PDK4), PDK4 (gene 5166)
Description: LTEA_HepaRG_PDK4: Life Technologies and Expression Analysis (LTEA) Assay for Pyruvate Dehydrogenase Kinase 4 (PDK4) using HepaRG (AID 2283525). Summed up: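 HepaRG (human liver line), 48 h chemical exposure, 8-pt half-log CRC top 100 uM, 0.5% DMSO vehicle, duplicates. Readout: TaqMan qRT-PCR of PDK4 mRNA, housekeeping-normalized; gain/loss fit relative to DMSO baseline.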

Read-out in assay [16]: matrix metalloproteinase-3 (MMP3), MMP3 (gene 4314)
Description: LTEA_HepaRG_MMP3: Life Technologies and Expression Analysis (LTEA) Assay for matrix metalloproteinase-3 (MMP3) using HepaRG (AID 2283519). Summed up: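 qRT-PCR read-out of MMP3 mRNA (normalised to three housekeeping genes) in HepaRG liver cells after 48 h chemical exposure; 8-point half-log series, top 100 uM, 0.5% DMSO vehicle. Bidirectional curve fitting against DMSO baseline.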

Read-out in another assay: MYC, MYC (gene 4609)
The assay is described as follows: LTEA_HepaRG_MYC: Life Technologies and Expression Analysis (LTEA) Assay for MYC using HepaRG (AID 2283518). Summed up:
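qRT-PCR read-out of MYC transcript (Fluidigm TaqMan, housekeeping-normalized) after 48 h chemical exposure of HepaRG cells; eight concentrations, top 100 uM, half-log steps. Bidirectional curve fitting against 0.5% DMSO vehicle baseline.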

Read-out in assay [17]: Keratin 19 (KRT19), KRT19 (gene 3880)
Description: LTEA_HepaRG_KRT19: Life Technologies and Expression Analysis (LTEA) Assay for Keratin 19 (KRT19) using HepaRG (AID 2283512). Summed up: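 HepaRG, 48 h chemical exposure, 8-pt half-log CRC from 100 uM, 0.5% DMSO vehicle, duplicates. Readout: TaqMan qRT-PCR of KRT19 mRNA, housekeeping-normalized (ACTB/GAPDH/POLR2A). Bidirectional fit vs DMSO baseline.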

Read-out in assay [18]: MicroRNA 122 (MIR122), gene 406906
The assay is described as follows: LTEA_HepaRG_MIR122: Life Technologies and Expression Analysis (LTEA) Assay for MicroRNA 122 (MIR122) using HepaRG (AID 2283516). Note: the transcript read is the microRNA miR-122. The procedure, abridged:
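Expression measured by microfluidic qRT-PCR with three housekeeping genes for normalisation, after 48 h treatment of HepaRG cultures. Eight concentrations (top 100 uM, half-log steps, 0.5% DMSO vehicle) in duplicate; gain or loss fitted relative to vehicle.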

Structures are written as SMILES. Activity calls are given as the source filed them. Rule for the calls: active = hit-call score of the fitted dose curve at least 0.9, where 1 is the maximum; inactive = score below 0.9.

In general, AC50 refers to the midpoint of the concentration-response curve, whichever way the signal moves.

Nuclear factor NF-kappa-B p105 subunit (Homo sapiens), sequence (P19838 whole entry, looked up): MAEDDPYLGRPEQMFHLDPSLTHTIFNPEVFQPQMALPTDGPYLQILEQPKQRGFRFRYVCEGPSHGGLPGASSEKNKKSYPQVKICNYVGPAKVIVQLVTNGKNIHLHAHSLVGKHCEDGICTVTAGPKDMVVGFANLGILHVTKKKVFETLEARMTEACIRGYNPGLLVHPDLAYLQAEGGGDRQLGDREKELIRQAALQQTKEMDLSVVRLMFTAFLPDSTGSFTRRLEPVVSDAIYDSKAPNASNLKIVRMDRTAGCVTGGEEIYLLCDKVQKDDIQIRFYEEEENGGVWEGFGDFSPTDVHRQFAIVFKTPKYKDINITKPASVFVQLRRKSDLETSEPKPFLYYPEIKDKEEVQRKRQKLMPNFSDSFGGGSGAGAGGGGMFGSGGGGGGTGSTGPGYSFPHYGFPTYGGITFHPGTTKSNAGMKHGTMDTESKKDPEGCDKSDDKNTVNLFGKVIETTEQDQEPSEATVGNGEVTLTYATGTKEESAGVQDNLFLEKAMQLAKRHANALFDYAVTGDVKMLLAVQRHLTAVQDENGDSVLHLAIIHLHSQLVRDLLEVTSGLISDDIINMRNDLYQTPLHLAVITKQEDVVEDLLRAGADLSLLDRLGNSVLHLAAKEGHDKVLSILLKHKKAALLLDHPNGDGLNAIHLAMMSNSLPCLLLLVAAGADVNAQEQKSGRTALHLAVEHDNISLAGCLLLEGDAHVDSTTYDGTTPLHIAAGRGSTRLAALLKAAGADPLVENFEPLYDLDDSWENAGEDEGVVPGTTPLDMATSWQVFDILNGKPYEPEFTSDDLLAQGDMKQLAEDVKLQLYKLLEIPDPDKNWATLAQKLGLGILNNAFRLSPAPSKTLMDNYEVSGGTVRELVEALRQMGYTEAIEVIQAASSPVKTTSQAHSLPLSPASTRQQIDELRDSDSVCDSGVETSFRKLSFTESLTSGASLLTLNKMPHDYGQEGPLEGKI

`Clc1ccccc1C(c1ccccc1)(c1ccccc1)n1ccnc1`: the half-maximal activity concentration (AC50) is 90.6 µM (active) in assay [1]; 16.7 µM (active) in [2]; 88.6 µM (active) in assay [3]; 93 µM (active) in assay [4]; 66 µM (active) in assay [6]; 93.1 µM (active) in assay [7]. For the same molecule, the AC50 was 89.8 µM (active) in assay [8]; 25.2 µM (active) in assay [9]; 92.2 µM (active) in [12]; 87.2 µM (active) in assay [13]; 23.1 µM (active) in [14]; 28.3 µM (active) in assay [15]. Moreover, the outcome in [5], in assay [10] and in assay [11] was inactive.
As to `NC(=O)c1nc(-c2cccc(-c3cc(F)ccc3OCC(F)(F)C(F)(F)F)c2)n[nH]1`, the molecule was called inactive in [1], in [4], in assay [5], in [7], in assay [8] and in assay [9]. The molecule was classed as inactive in assay [12] and in [15]. The half-maximal activity concentration (AC50) in [2] is 78.1 µM (active); in assay [3] it was 78.6 µM (active); in [6], 79 µM (active); in [16], 5.48 µM (active); in assay [11], 82.8 µM (active); in assay [13] it was 80.5 µM (active). Besides, the AC50 in [14] was 15.8 µM (active).
Take `C[C@]12CC[C@@H]3c4ccc(O)cc4CC[C@H]3[C@@H]1CCC2=O`: the molecule was classed as inactive in assay [1], in assay [2], in assay [3], in [4], in assay [5] and in assay [6]. For the same molecule, the outcome in [8] was “inactive”; in assay [9], “inactive”; with MYC, MYC (gene 4609), “inactive”; in [16] it was “inactive”; in assay [10], “inactive”; in assay [11] it was “inactive”. Moreover, the outcome in [12], in [13] and in assay [15] was inactive. Besides, the concentration at half-maximal activity (AC50) in assay [14] was 33.3 µM (active).
As for `CCCCCCCC[Si](OCC)(OCC)OCC`, the call in assay [1], in [2], in [3], in [4], in assay [5] and in assay [17] was inactive. For the same molecule, the result in assay [6], in [7], in [8], in assay [9], in [16] and in assay [10] was inactive. Also, the molecule was called inactive in [11], in [12], in assay [13], in assay [14] and in [15].
In the case of `CCCCCCCCCCCO`, the molecule was called inactive in assay [1], in [2], in assay [3], in assay [4], in [5] and in assay [6]. For the same molecule, the outcome in [7] is “inactive”; in assay [8] it was “inactive”; in [18], “inactive”; in assay [9] it was “inactive”; with MYC, MYC (gene 4609), “inactive”; in assay [10], “inactive”. Besides, the outcome in assay [11], in [12], in [13], in assay [14] and in assay [15] was inactive.
Regarding `O=C(O)c1ccccc1C(=O)OCc1ccccc1`, the molecule was called inactive in [1], in [2], in assay [3], in [4], in assay [5] and in assay [6]. For the same molecule, the outcome in [7] is “inactive”; in assay [8] it was “inactive”; in assay [18], “inactive”; in assay [9], “inactive”; in the assay with MYC, MYC (gene 4609), “inactive”; in assay [16], “inactive”. Moreover, the result in assay [10], in assay [11], in [12], in assay [13] and in [14] was inactive. In addition, the AC50 in assay [15] was 28.6 µM (active).

(Values after PubChem BioAssay (EPA / NIEHS).)
